Results on 23 compounds are retold here after PubChem BioAssay (Tox21).

Values joined by “and” are separate entries in the source; they are usually repeats but may differ in a detail not shown here. Equal values may be shown once. Inconclusive results are not listed. Values without a mark were called inactive. Active and inactive are the calls of the source. Unless noted, calls follow the shape of the dose curve; as a rule, active = well fitted curve in the direction sought with a large enough effect in the repeat runs; inconclusive = weak or mixed curves; inactive = no such curve, though single readings can be large; an effect the other way counts as inactive or inconclusive.

Assay [1] is described as follows: qHTS assay to identify small molecule antagonists of the thyroid receptor (TR) signaling pathway - cell viability counter screen (AID 743064). Also: nearly all actives have a fitted effect of over 50% in size. Also: potency is read from the fitted curve at half-maximal effect. In outline: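 GH3.TRE-Luc cells, 4 h pre-plating; cpd + T3 1 nM final; 37 °C 23.5 h; CellTiter-Fluor 30 min; fluorescence read.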
A general note: Quantitative high-throughput screening tests each substance at several concentrations.

Assay [2] in a line: qHTS assay to identify small molecule antagonists of the thyroid receptor (TR) signaling pathway (AID 743065). Also: nearly all actives have a fitted effect of over 55% in size. Also: potency is read from the fitted curve at half-maximal effect. The method, boiled down: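 Antagonism measured as loss of luciferase signal in GH3 cells stably carrying a TRE-luciferase reporter, co-treated with compound and T3 (1 nM final) for 23.5 h at 37 C. Viability was read in the same well by CellTiter-Fluor.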
In assay [3] the test system is thyroid hormone receptor (rat, GH3 cells). Description: qHTS assay to identify small molecule agonists of the thyroid receptor (TR) signaling pathway (AID 743066; calls by dose curve; also: potency is read from the fitted curve at half-maximal effect).
Assay [4] addresses Estrogen receptor (Homo sapiens) (UniProt P03372). Description: qHTS assay to identify small molecule antagonists of the estrogen receptor alpha (ER-alpha) signaling pathway (AID 743069; active = well fitted curve in the direction sought with a large enough effect in the signal ratio in the repeat runs, not every such curve was filed as active; the % refers to the signal ratio). In outline: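 Antagonist mode: compounds in DMSO were co-added with 17beta-estradiol to ER-alpha-bla HEK293 cells (2% charcoal-stripped serum) and left 18 h at 37C. Reporter inhibition was measured as FRET fluorescence after 2 h LiveBLAzer substrate at room temperature.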

Assay [5] is described as follows: qHTS assay to identify small molecule antagonists of the estrogen receptor alpha (ER-alpha) signaling pathway - cell viability counter screen (AID 743074; calls by dose curve;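 also: HEK293 cells carrying ER-alpha-UAS-bla reporter stimulated with 17beta-estradiol; nearly all actives have a fitted effect of over 45% in size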).
Assay [6] concerns the target Estrogen receptor (Homo sapiens) (UniProt P03372). Description: qHTS assay to identify small molecule agonists of the estrogen receptor alpha (ER-alpha) signaling pathway (AID 743075; calls by dose curve;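 also: HEK293 GripTite cells with ER-alpha and UAS-driven beta-lactamase reporter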).
For assay [7] the target is unchanged. Description: qHTS assay to identify small molecule agonists of the estrogen receptor alpha (ER-alpha) signaling pathway using the BG1 cell line (AID 743079). Also: nearly all actives have a fitted effect of over 20% in size. Also: potency is read from the fitted curve at half-maximal effect. Conditions: BG1Luc4E2 cells, ERE-luciferase agonist, 22 h.
A short description of assay [8]: qHTS assay to identify small molecule antagonists of the estrogen receptor alpha (ER-alpha) signaling pathway using the BG1 cell line (AID 743080; calls by dose curve;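 also: BG1 cells stimulated with 17beta-estradiol alongside compound; nearly all actives have a fitted effect of over 25% in size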). The method, boiled down:
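BG1Luc4E2, endogenous ER-alpha, 4xERE-luc; 5 d charcoal-stripped FBS, phenol red free; 24 h plating; cpd + 17beta-estradiol 21.5 h, 37 C/5% CO2; CellTiter-Fluor viability 30 min, then ONE-Glo luciferase 30 min RT.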

Assay [9] is described as follows: qHTS assay to identify small molecule antagonists of the estrogen receptor alpha (ER-alpha) signaling pathway using the BG1 cell line - cell viability counter screen (AID 743081).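 Also: compound given together with 17beta-estradiol as the ER stimulus; nearly all actives have a fitted effect of over 45% in size.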
The target in a further assay is Aromatase (Homo sapiens) (UniProt P11511). Description: qHTS assay to identify aromatase inhibitors (AID 743083). Also: nearly all actives have a fitted effect of over 55% in size.
% is scaled to controls: 0 for no effect and ±100 for the full control effect.

Sequence of Aromatase (Homo sapiens) (P11511 whole entry, looked up): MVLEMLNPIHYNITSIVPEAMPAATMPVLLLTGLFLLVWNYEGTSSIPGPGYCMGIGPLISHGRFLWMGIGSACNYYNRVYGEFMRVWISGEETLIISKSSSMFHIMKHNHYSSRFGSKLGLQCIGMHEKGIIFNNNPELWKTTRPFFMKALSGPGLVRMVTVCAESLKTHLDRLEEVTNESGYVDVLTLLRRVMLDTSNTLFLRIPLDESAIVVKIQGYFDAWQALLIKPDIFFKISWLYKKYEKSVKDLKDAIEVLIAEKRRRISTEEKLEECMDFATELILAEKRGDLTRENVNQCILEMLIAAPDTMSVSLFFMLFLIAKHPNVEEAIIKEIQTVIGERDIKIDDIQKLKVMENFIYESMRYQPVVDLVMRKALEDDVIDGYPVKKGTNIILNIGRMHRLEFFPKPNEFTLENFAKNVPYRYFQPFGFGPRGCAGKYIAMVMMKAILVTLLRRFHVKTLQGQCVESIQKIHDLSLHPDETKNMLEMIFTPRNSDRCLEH
Sequence of Estrogen receptor (Homo sapiens) (P03372 whole entry, looked up): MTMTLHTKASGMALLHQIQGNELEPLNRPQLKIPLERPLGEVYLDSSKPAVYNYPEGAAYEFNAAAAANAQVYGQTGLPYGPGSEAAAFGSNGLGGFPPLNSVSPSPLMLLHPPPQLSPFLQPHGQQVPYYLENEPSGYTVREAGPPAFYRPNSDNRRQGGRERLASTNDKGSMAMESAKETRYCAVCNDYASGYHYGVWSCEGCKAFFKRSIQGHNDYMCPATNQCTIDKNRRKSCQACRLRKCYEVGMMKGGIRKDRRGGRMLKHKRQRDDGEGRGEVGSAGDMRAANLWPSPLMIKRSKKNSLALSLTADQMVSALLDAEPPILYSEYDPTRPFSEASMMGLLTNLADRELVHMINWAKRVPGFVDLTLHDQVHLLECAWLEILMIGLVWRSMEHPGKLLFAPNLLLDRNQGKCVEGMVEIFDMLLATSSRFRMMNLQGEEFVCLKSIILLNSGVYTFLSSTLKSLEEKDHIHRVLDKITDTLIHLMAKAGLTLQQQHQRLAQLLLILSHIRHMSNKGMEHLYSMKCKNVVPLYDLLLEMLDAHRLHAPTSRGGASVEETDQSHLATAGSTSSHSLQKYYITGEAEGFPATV

In the case of `CCCN1CCC[C@@H]2Cc3[nH]ncc3C[C@H]21`, the Potency result in assay [1], in assay [2], in [3], in assay [4], in assay [5] and in assay [6] was “inactive” each time. For the same compound, the Potency entry (in assay [8]; in assay [9]; with Aromatase (Homo sapiens)) was “inactive” throughout. Moreover, the activation in [7] (at 70.3 µM (top of the series)) was -4.44%.

As for `O=C(O)C(Br)(Br)Br`, the Potency entry in assay [1], in [2], in assay [3], in assay [4], in [5] and in assay [6] was “inactive” in each case. The Potency entry (in assay [8]; in [9]; in the assay with Aromatase (Homo sapiens)) was “inactive” throughout. Also, in [7] (at 70.3 µM (top of the series)), the activation is 6.64%.

For `ClCOCCl`, the Potency entry in assay [1], in assay [2], in assay [3], in assay [4], in assay [5] and in assay [6] was “inactive” in each case. Moreover, the Potency entry (in [8]; in assay [9]; in the assay with Aromatase (Homo sapiens)) was “inactive” in each case. Besides, in assay [7], the Potency is 61.4 µM (active).

Consider `ClC1=C(Cl)C2(Cl)C(CBr)CC1(Cl)C2(Cl)Cl` (stereo not given), for which the Potency was 26.6 µM (active) and 48.6 µM (active) in assay [1]; 26.6 µM (active) and 43.3 µM (active) in [2]. The Potency result in assay [3], in [4], in assay [5], in assay [6], in [8] and in [9] was “inactive” each time. In addition, the Potency result with Aromatase (Homo sapiens) is “inactive”. In addition, the activation in [7] (at 70.3 µM (top of the series)) was -8.81% and -11.5%.

For `Nc1c(Cl)c(F)nc(OCC(=O)O)c1Cl`, the Potency result in assay [1], in assay [2], in assay [3], in assay [4], in assay [5] and in [6] was “inactive” each time. Moreover, the Potency entry (in assay [8]; in assay [9]; with Aromatase (Homo sapiens)) was “inactive” each time. Besides, in assay [7] (at 70.3 µM (top of the series)), the activation was -0.92%.

On to `CCN(CC)CCOC(=O)C(O)(c1ccccc1)c1ccccc1`, for which the Potency result in assay [1], in assay [2], in [3], in assay [4], in assay [5] and in assay [6] was “inactive” in each case. Moreover, the Potency entry (in assay [8]; in assay [9]; with Aromatase (Homo sapiens)) was “inactive” each time. Besides, in assay [7] (at 70.3 µM (top of the series)), the activation is 1.82%.

For the compound `OCC(Cl)CCl` (stereo not given), the Potency entry in [1], in assay [2], in assay [3], in assay [4], in assay [5] and in assay [6] was “inactive” throughout. Also, the Potency entry (in assay [8]; in assay [9]; with Aromatase (Homo sapiens)) was “inactive” in each case. Also, the activation in assay [7] (at 70.3 µM (top of the series)) is 3.3%.

Regarding `O=c1[nH]oc2c1CCNC2`, the Potency entry in assay [1], in assay [2], in assay [3], in [4], in assay [5] and in [6] was “inactive” each time. Moreover, the Potency result (in assay [8]; in [9]; with Aromatase (Homo sapiens)) was “inactive” throughout. For the same compound, the activation in assay [7] (at 70.3 µM (top of the series)) is -5.36%.

Take `C=C(C)[C@H]1CN[C@H](C(=O)O)[C@H]1CC(=O)O`: the Potency entry in assay [1], in assay [2], in [3], in assay [4], in assay [5] and in assay [6] was “inactive” throughout. Moreover, the Potency result (in assay [8]; in assay [9]; in the assay with Aromatase (Homo sapiens)) was “inactive” in each case. In addition, in assay [7] (at 70.3 µM (top of the series)), the activation was 2.22%.

Consider `CS(=O)(=O)c1ccc(C(=O)C2C(=O)CCCC2=O)c(Cl)c1COCC(F)(F)F`, for which the Potency entry in assay [1], in assay [2], in [3], in assay [4], in [5] and in assay [6] was “inactive” in each case. Besides, the Potency result (in assay [8]; in [9]; with Aromatase (Homo sapiens)) was “inactive” throughout. In addition, in assay [7] (at 70.3 µM (top of the series)), the activation was 14.7%.

Regarding `NC(=O)OCCCc1ccccc1`, the Potency entry in [1], in assay [2], in assay [3], in assay [4], in assay [5] and in assay [6] was “inactive” throughout. Also, the Potency result (in assay [8]; in assay [9]; in the assay with Aromatase (Homo sapiens)) was “inactive” in each case. The activation in [7] (at 70.3 µM (top of the series)) was 2.88%.

For `COc1cccc(C=O)c1`, the Potency entry in assay [1], in assay [2], in assay [3], in assay [4], in [5] and in [6] was “inactive” throughout. For the same compound, the Potency entry (in assay [8]; in assay [9]; with Aromatase (Homo sapiens)) was “inactive” in each case. In addition, the activation in [7] (at 70.3 µM (top of the series)) is -1.53%.

As to `CCC(C)(C#N)N=NC(C)(C#N)CC` (stereo not given), the Potency entry in [1], in assay [2], in [3], in [4], in [5] and in assay [6] was “inactive” each time. Moreover, the Potency result (in assay [8]; in assay [9]; with Aromatase (Homo sapiens)) was “inactive” each time. For the same compound, the activation in [7] (at 70.3 µM (top of the series)) is -7.9%.

In the case of `COP(=O)(O)OC`, the Potency entry in [1], in assay [2], in [3], in [4], in [5] and in assay [6] was “inactive” each time. Moreover, the Potency entry (in [8]; in [9]; with Aromatase (Homo sapiens)) was “inactive” in each case. Besides, in [7] (at 95 µM (top of the series)), the activation was -8.98%.

On to `CCCN1CCC[C@@H]2Cc3nc(N)ncc3C[C@H]21`, for which the Potency entry in [1], in assay [2], in [3], in assay [4], in assay [5] and in [6] was “inactive” in each case. Also, the Potency result (in [8]; in assay [9]; with Aromatase (Homo sapiens)) was “inactive” throughout. Besides, in assay [7] (at 70.3 µM (top of the series)), the activation was -11.9%.

On to `O=C/C=C/c1ccco1`, for which the Potency result in assay [1], in [2], in assay [3], in assay [4], in assay [5] and in assay [6] was “inactive” each time. For the same compound, the Potency result (in [8]; in assay [9]; with Aromatase (Homo sapiens)) was “inactive” throughout. Besides, the activation in assay [7] (at 70.3 µM (top of the series)) was 10.7%.

Regarding `CN=CNc1ccc(C)cc1C`, the Potency result in assay [1], in assay [2], in assay [3], in assay [4], in assay [5] and in [6] was “inactive” throughout. Also, the Potency result (in assay [8]; in assay [9]; with Aromatase (Homo sapiens)) was “inactive” each time. Further, the activation in [7] (at 70.3 µM (top of the series)) was 15.7%.

On to `Cc1cccc2sc3nncn3c12`, for which the Potency entry in assay [1], in [2], in [3], in assay [4], in assay [5] and in [6] was “inactive” throughout. For the same compound, the Potency entry (in [8]; in assay [9]; in the assay with Aromatase (Homo sapiens)) was “inactive” throughout. In addition, the activation in assay [7] (at 70.3 µM (top of the series)) is 13.8%.

Take `COC(=O)c1ccccc1CS(=O)(=O)NC(=O)Nc1nc(OC)cc(OC)n1`: the Potency result in assay [1], in [2], in [3], in assay [4], in [5] and in [6] was “inactive” in each case. Also, the Potency entry (in [8]; in assay [9]; with Aromatase (Homo sapiens)) was “inactive” throughout. Besides, the activation in assay [7] (at 70.3 µM (top of the series)) is 1.94%.

As to `CCCCOC(C)=O`, the Potency entry in [1], in [2], in [3], in assay [4], in assay [5] and in assay [6] was “inactive” each time. The Potency entry (in assay [8]; in assay [9]; with Aromatase (Homo sapiens)) was “inactive” throughout. Also, in assay [7] (at 95 µM (top of the series)), the activation was -9.13%.

Regarding `CNC(=O)O/N=C(/CSC)C(C)(C)C`, the Potency entry in [1], in assay [2], in assay [4], in [5], in assay [6] and in [8] was “inactive” throughout. For the same compound, the Potency result (in assay [9]; with Aromatase (Homo sapiens)) was “inactive” each time. Besides, the Potency in assay [3] was 61.1 µM (active). For the same compound, the activation in assay [7] (at 70.3 µM (top of the series)) is -5.87%.

`O=C(CCl)NCO`: the Potency result in [1], in [2], in [3], in assay [4], in assay [5] and in assay [6] was “inactive” throughout. Moreover, the Potency entry (in assay [8]; in assay [9]; in the assay with Aromatase (Homo sapiens)) was “inactive” in each case. In addition, the activation in assay [7] (at 70.3 µM (top of the series)) is -9.09%.

As for `O=CCCl`, the Potency result in assay [1], in assay [2], in assay [3], in assay [4], in assay [5] and in assay [6] was “inactive” in each case. In addition, the Potency result (in assay [8]; in [9]; in the assay with Aromatase (Homo sapiens)) was “inactive” each time. Moreover, the activation in assay [7] (at 70.3 µM (top of the series)) is 14.1%.
